ROS inducer – inducers of reactive oxygen species in cancer cells. hit rate 2% among 46,000. AID 624156. ROS induction (% of piperlongumine), % at 10 µM. U2OS ROS induction, H2DCF-DA fluorescence; in the data active means ROS induction above about 79%, passing the limit was not always enough;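 further: 0% = DMSO vehicle median and 100% = reference compound median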
YB-1 expression – YB-1 expression inhibition; delta delta Cp (YB-1 minus CDIP) (concentration not given with the values); hit rate 0.37% among 30,000; U2OS, qRT-PCR YB-1 vs CDIP delta delta Cp, 16 h; stronger effect = higher value; zero = DMSO, each unit about twofold;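 active means delta delta Cp rounded down to an integer at or above 3, about 3 SD of DMSO wells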;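 further: higher means less YB-1 transcript or more CDIP transcript relative to DMSO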
PD-1 reversal – reversal of PD-1 mediated T-cell inhibition; primary human CD4 T cells, PD-L1 beads, CellTiter-Glo 96 h; activation, % (concentration not given with the values); 29,000 tested, under 10 active; AID 2316; call rule not given here;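 further: 0% = median vehicle wells and 100% = positive control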
Numbers without * were called inactive. Shown are actives, neighbours in structure and some others; about 2.3% of the full set was active somewhere.

What do the screens show for `C[C@H]1O[C@@H](O[C@H]2C[C@@H](O)[C@]3(CO)C4C(CC[C@]3(O)C2)[C@@]2(O)CC[C@H](C3=CC(=O)OC3)[C@@]2(C)C[C@H]4O)[C@@H](O)[C@@H](O)[C@H]1O` (some centres not stated)?
ROS inducer: 7; YB-1 expression: -0.13; PD-1 reversal: -29

What do the screens show for `CCOC(=O)C1(c2ccccc2)CCN(C(=O)c2c(C)oc3ccc(OC)cc23)CC1`?
ROS inducer: 80*

Results for C[C@H]1CC[C@@H]2[C@@H](C)[C@H]3[C@H](C[C@H]4[C@@H]5CC=C6CC(O[C@@H]7O[C@H](CO)[C@@H](O)[C@H](O[C@@H]8O[C@H](CO)[C@@H](O)[C@H](O)[C@H]8O)[C@@H]7O[C@@H]7O[C@@H](C)[C@H](O)[C@@H](O)[C@H]7O)CC[C@]6(C)[C@H]5CC[C@]34C)N2C1 (some centres not stated) ?
ROS inducer: -26; YB-1 expression: -0.8; PD-1 reversal: -5

How did CC(=O)NC1C(OC2OC(CC(O)C3OC(n4ccc(=O)[nH]c4=O)C(O)C3O)C(O)C(O)C2NC(=O)/C=C/CCCCCCCCCC(C)C)OC(CO)C(O)C1O (configuration not stated) do in these assays?
ROS inducer: -13; YB-1 expression: -0.4; PD-1 reversal: -4

What do the screens show for `Cc1cc(Br)c(NC(=O)C2C(C)(C)C2(C)C)c(Br)c1`?
ROS inducer: 1; YB-1 expression: -0.34; PD-1 reversal: -5

Results for C[C@@H]1CCC/C=C/[C@H]2C[C@@H](O)C[C@@H]2[C@@H](O)/C=C\C(=O)O1 ?
ROS inducer: -10; YB-1 expression: 0.2; PD-1 reversal: -6

What do the screens show for `COc1ccc2[nH]cc(CCN)c2c1`?
ROS inducer: 5; YB-1 expression: 0.5; PD-1 reversal: 4

How did C[C@@H]1C(=O)O[C@H]2[C@H]1CC[C@@]1(C)C=CC(=O)[C@@]3(C)O[C@@]213 do in these assays?
ROS inducer: -4; YB-1 expression: 4*; PD-1 reversal: -5

Results for C[C@@H]1CN([C@H](C)CO)C(=O)CCCn2cc(nn2)CO[C@@H]1CN(C)C(=O)Oc1ccc2ccccc2c1 ?
ROS inducer: 31; YB-1 expression: -0.28

How did COc1ccc2c(c1OC)CN1CCc3cc4c(cc3C1C2)OCO4 (configuration not stated) do in these assays?
ROS inducer: -10; YB-1 expression: -0.29

What do the screens show for `C/C=C(\C)[C@H](O)[C@H](C)/C=C(C)/C=C/C/C(C)=C/Cc1[nH]c(OC)c(OC)c(=O)c1C`?
ROS inducer: 17; YB-1 expression: -0.53; PD-1 reversal: -8

Results for CC(N)Cc1c[nH]c2ccc(OCc3cccs3)cc12 (configuration not stated) ?
ROS inducer: 99*; YB-1 expression: -1.3; PD-1 reversal: 3

What do the screens show for `CC[C@H]1CN2CCc3cc(OC)c(OC)cc3[C@@H]2C[C@@H]1C[C@H]1NCCc2cc(O)c(OC)cc21`?
ROS inducer: 9; YB-1 expression: 1.2

What do the screens show for `CCC(C)[C@H]1C(=O)O[C@H](C(C)C)C(=O)N(C)[C@@H](C(C)CC)C(=O)O[C@H](C(C)C)C(=O)N(C)[C@@H](C(C)CC)C(=O)O[C@H](C(C)C)C(=O)N1C` (some centres not stated)?
ROS inducer: -26; YB-1 expression: -0.1; PD-1 reversal: -14

What do the screens show for `C[C@H]1CN([C@@H](C)CO)C(=O)CCCn2cc(nn2)CO[C@@H]1CN(C)C(=O)Oc1ccc2ccccc2c1`?
ROS inducer: 134*; YB-1 expression: -0.25

Results for C[C@@H](CO)NC(=O)C1C=C2c3cccc4[nH]cc(c34)C[C@H]2N(C)C1 (some centres not stated) ?
ROS inducer: -9; YB-1 expression: -0.27

How did COc1ccc2c(c1OC)C(=O)O[C@H]2[C@H]1c2cc3c(cc2CCN1C)OCO3 do in these assays?
ROS inducer: 7; YB-1 expression: 6.4*

What do the screens show for `CC(C)C[C@H]1C(=O)N2CCC[C@H]2[C@]2(O)O[C@](NC(=O)[C@@H]3C=C4c5cccc6[nH]cc(c56)C[C@H]4N(C)C3)(C(C)C)C(=O)N12`?
ROS inducer: 120*; YB-1 expression: 0.36

Source: PubChem
